# Sampled rows, rich in hits. Any-hit rate of the full collection: about 4.5%.
# Efflux pump mplx: antifungal efflux pump inhibition, Nile Red retention | S. cerevisiae Candida pump triplex | inhibition, % at 10 µM | 330,000 compounds, 0.44% hits | AID 485275;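 active = plate passing quality check with inhibition over a set limit, or well fluorescence over plate mean plus 4 SD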;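 also: Nile Red retained in pooled yeast measured as flow cytometry median fluorescence; 0% = buffer negative control and 100% = Enniatin B positive control; higher means more Nile Red kept so more efflux inhibition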
# HDAC3 inhib: inhibitors of human histone deacetylase 3. O15379. recombinant HDAC3, fluorogenic peptide/trypsin coupled, fluorescence. inhibition, % at 8.3 µM. 320,000 compounds, 0.15% hits. AID 2718; in the data active = inhibition above about 26%, passing the limit was not always enough; inconclusive = no clear call, values can overlap the other calls
# Rce1 inh: inhibitors of yeast Ras-converting enzyme; Q03530; 290,000 compounds, 0.27% hits; calls only; yeast membranes, quenched prenylated peptide cleavage fluorescence;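 active = fall in fluorescence gain of 50% or more versus controls, with final raw signal at or below 3038400; inconclusive = same 50% fall but final raw signal above 3038400; inactive = fall in fluorescence gain under 50%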;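 also: plate controls were neutral control wells for no effect and wells lacking membranes for full effect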
# GRK2 aptamer HTS: inhibitors of human GRK2 displacing RNA aptamer; 330,000 compounds, 0.59% hits; inhibition of aptamer binding, % at 10 µM; P25098; bead flow cytometry, FAM-aptamer displacement from GRK2;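 active = inhibition of aptamer binding above 40%, roughly 3 SD of noise, on plates passing a quality check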;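 also: median bead fluorescence of bound FAM aptamer so fluorescent compounds give negative values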
# Rtt109 HAT inh: inhibitors of Candida albicans Rtt109/Vps75 histone acetyltransferase | Q5AAJ8 | purified Rtt109/Vps75, ThioGlo CoA-SH fluorescence, 4 h | inhibition, % at 34.9 µM | 330,000 compounds, 0.16% hits | AID 540336;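 active = inhibition of at least 50% in every replicate; inconclusive = best replicate reaches 50% inhibition but some replicates fall short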
# ALR H2O2 inh: inhibitors of human sulfhydryl oxidase ALR | P55789 | purified ALR, DTT oxidation, H2O2 HRP-luminol luminescence | inhibition, % (concentration not given with the values) | 290,000 compounds, 3.8% hits | AID 485317;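 active = mean replicate inhibition above about 79%, with every replicate also reaching it, limit read from the data; inconclusive = only one of the two criteria met; inactive = mean below limit and not every replicate reaching it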
# Target sequence (P55789 whole entry, looked up): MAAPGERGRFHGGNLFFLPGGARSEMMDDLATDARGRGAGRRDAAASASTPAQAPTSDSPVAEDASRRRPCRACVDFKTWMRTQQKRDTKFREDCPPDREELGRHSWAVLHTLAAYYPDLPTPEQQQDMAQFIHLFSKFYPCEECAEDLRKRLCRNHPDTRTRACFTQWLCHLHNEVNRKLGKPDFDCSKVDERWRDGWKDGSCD
# GRK2 inh confirm: human GRK2 inhibition confirmation, cherry pick 1 | shares compounds with GRK2 aptamer HTS | bead-bound GRK2, FAM-aptamer displacement, flow cytometry | aptamer displacement, % at 10 µM | 2,000 compounds, 4% hits | AID 504451;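 active = aptamer displacement above 40%, near three times the noise of non-fluorescent compounds, on plates passing quality checks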;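 also: negative values mostly reflect intrinsic compound fluorescence rather than true enhancement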
# Aptamer quench 1: quenches fluorescent RNA aptamer, GRK2 hit artifact; shares compounds with GRK2 aptamer HTS; Fluorescent RNA aptamer beads, quenching, flow cytometry; hits give high values; fluorescence change (kMESF span), kMESF (concentration not given with the values); 110 tested, under 10 active; AID 504521;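 active = compounds whose bead fluorescence drops by more than 37 kMESF across the dose range, marking them as dye quenchers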
# FAM quench CP1: counter-screen for GRK2 aptamer inhibitors: fluorescent aptamer quenchers. Carboxyfluorescein RNA aptamer on beads, flow cytometry quenching; hits give low values. 2,000 tested, under 10 active. fluorescence response (% of DMSO), % at 10 µM. shares compounds with GRK2 aptamer HTS;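 active = compounds that quench the bead-bound fluorescent RNA probe, cutting fluorescence to under half of the solvent control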;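 also: counterscreen run without GRK2 so only probe quenching by compound is measured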
# * = called active by the depositor; i = inactive; u = inconclusive; x = no result shown.
SMILES,Efflux pump mplx,HDAC3 inhib,Rce1 inh,GRK2 aptamer HTS,Rtt109 HAT inh,ALR H2O2 inh,GRK2 inh confirm,FAM quench CP1,others
Cc1noc(C)c1NC(=O)N(C)C[C@H]1Oc2ccc(NC(=O)Nc3ccc4c(c3)OCO4)cc2C(=O)N([C@H](C)CO)C[C@@H]1C,0,4,x,0,-7,-4,x,x,
CC(C)(C)c1ccc(C(=O)N2CCC(C(=O)NCCC3=CCCCC3)CC2)cc1,0,-3,i,74*,14,-4,-1,120,
Cn1nc(C(C)(C)C)c(NC(=O)c2cccs2)c1C(C)(C)C,0,-2,i,0,-11,-3,x,x,
O=C(O)c1cccc(-n2c(/C=C/c3cccc([N+](=O)[O-])c3)nc3ccccc3c2=O)c1,1,1,i,0,29,12,x,x,
COc1cccc(-n2c(SCC(=O)O)nnc2-c2cccnc2)c1,0,-4,i,62*,-14,-9,5,102,
Cc1ccc(N2CCN(C(=O)c3cccs3)CC2)cc1C,0,5,i,2,14,32,x,x,
Cc1cccc(NC(=O)CSCC(=O)N(CCC(C)C)c2c(N)n(Cc3ccccc3)c(=O)[nH]c2=O)c1,0,-1,i,0,-2,-17,x,x,
CSc1ccccc1OCc1cc(C(=O)N[C@H]2CCCCNC2=O)no1,4,-5,i,0,-7,2,x,x,
COc1cc(-c2nnc(COC(=O)c3ccc(C)o3)o2)cc(OC)c1OC,0,3,x,16,-21,-3,x,x,
CCCCCOc1ccc(/C=c2\sc3nc(=O)c(-c4ccccc4)nn3c2=O)cc1OC,0,-5,i,0,x,-6,x,x,
Nc1nc(Nc2ccccc2Cl)cc(=O)[nH]1,0,0,i,0,1,x,x,x,
CCc1sc(C(=O)Nc2nc(-c3ccccn3)cs2)cc1C,0,0,x,19,-7,3,x,x,
CCOc1ccc(S(=O)(=O)N2CCCC(C(=O)NCc3ccncc3)C2)cc1 (centres undefined),0,6,i,3,-17,-2,x,x,
C/C(=N\NC(=O)c1cccc(N/N=C(\C)c2ccc([N+](=O)[O-])cc2)c1)c1ccc([N+](=O)[O-])cc1,0,-1,i,0,15,-4,x,x,
O=C(COC(=O)/C=C/c1ccco1)Nc1ncc(Cl)cc1Cl,0,7,i,60*,1,6,10,100,
COC(=O)c1ccc(NC(=O)CC(=O)Nc2ccc(C(=O)OC)cc2)cc1,0,4,i,0,-1,-6,x,x,
O=C(NNC(=O)C1CC=CCC1)c1ccccc1Cl (centres undefined),0,4,i,0,13,-1,x,x,
O=C(Nc1ccccc1C(=O)O)c1cccc(NC(=O)c2ccco2)c1,1,3,i,16,-5,14,x,x,
COc1ccc(Cl)cc1Nc1nnc(-c2ccncc2)s1,0,-2,i,55*,6,x,-11,103,
Cc1nc2ccccc2c(=O)n1NC(=O)c1cccc([N+](=O)[O-])c1,0,1,i,98*,-2,9,-10,96,
COc1ccc(CNC(=O)CN2C(=O)NC(C)(c3ccc(Cl)cc3)C2=O)cc1 (centres undefined),0,-1,i,54*,-12,-20,-1,102,
